Bioassay records deposited in PubChem by National Center for Advancing Translational Sciences (NCATS).
Only some compounds are listed: those with a hit (about 11% of all), similar ones and a draw of the others.
12-hLO inh = 12-hLO (ALOX12) enzyme inhibition; purified 12-hLO, xylenol orange hydroperoxide absorbance; 150,000 compounds, 0.12% hits; AID 1452; Potency, µM (top dose mostly 57.1 µM), for inactives: top-dose activity change, negative = inhibition, most hits filed as inhibitors; P18054; active = well fitted curve in the direction sought with a large enough effect; inconclusive = small, poorly fitted or top-dose-only effect, or another doubt; inactive = no such curve, though single readings can be large; an effect the other way counts as inactive or inconclusive; note: potency is the fitted concentration of half-maximal effect; nearly all actives have a fitted effect of over 55% in size
Target sequence (P18054 whole entry, looked up): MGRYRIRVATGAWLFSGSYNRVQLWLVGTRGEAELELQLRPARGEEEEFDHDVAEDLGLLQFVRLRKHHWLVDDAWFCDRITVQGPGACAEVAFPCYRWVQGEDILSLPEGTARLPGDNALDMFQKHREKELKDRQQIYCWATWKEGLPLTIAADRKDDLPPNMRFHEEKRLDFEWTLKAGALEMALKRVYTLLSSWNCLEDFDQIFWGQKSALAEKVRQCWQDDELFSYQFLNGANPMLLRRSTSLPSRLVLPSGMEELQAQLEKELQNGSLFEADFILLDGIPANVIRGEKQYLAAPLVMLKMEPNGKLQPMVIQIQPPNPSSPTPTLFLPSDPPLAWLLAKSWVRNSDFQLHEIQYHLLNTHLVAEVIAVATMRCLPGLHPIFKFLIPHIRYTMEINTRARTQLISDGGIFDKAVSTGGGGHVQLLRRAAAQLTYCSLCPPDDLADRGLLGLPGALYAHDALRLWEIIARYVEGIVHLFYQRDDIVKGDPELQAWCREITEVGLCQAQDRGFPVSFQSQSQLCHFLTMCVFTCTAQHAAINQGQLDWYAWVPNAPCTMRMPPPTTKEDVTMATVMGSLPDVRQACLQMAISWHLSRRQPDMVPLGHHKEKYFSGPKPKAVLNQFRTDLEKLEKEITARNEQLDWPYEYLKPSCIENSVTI
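150 nM 12hLO, 25 mM Hepes pH 7.0 + 0.01% Triton X-100; cpd preinc 15 min RT; 40 uM arachidonic acid, 30 min RT; Fe-XO 30 min; A573/A405 ratio as read-out.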
IMPase Li inh = cell-permeable IMPase inhibitors with lithium potentiation | 210,000 compounds, 0.35% hits | Potency, µM (titrated, usually from 59.4 µM), without a hit: at the top dose activity, negative = IMPase inhibition, most hits filed as inhibitors | CHO-M1 cells, IP1 TR-FRET (IP-One), carbachol + lithium; active = well fitted curve in the direction sought with a large enough effect; inconclusive = small, poorly fitted or top-dose-only effect, or another doubt; inactive = no such curve, though single readings can be large; an effect the other way counts as inactive or inconclusive;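 note: IP1 builds up when IMPase is blocked and the TR-FRET signal falls; potency is the fitted concentration of half-maximal effect; plate controls were basal vehicle for no effect and high inhibitor control for full effect; nearly all actives have a fitted effect of over 50% in size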
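Steps: plate 2000 CHO-M1 cells per well and culture 16–30 h; add compound and lithium; incubate 30 min, 37C; add d2-IP1 tracer and Eu cryptate anti-IP1 antibody in lysis buffer; read after 10 min at room temperature.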
ALDH1A1 block = inhibitors of human aldehyde dehydrogenase 1A1 | 220,000 compounds, 7.3% hits | P00352 | Potency, µM (highest dose often 75.3 µM), inactives show at the top dose activity, negative = inhibition, most hits filed as inhibitors | Purified ALDH1A1, NADH fluorescence, propionaldehyde substrate;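 note: potency is the fitted concentration of half-maximal effect; plate controls were no enzyme wells and a reference inhibitor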
HPGD inh = inhibitors of human 15-hydroxyprostaglandin dehydrogenase (HPGD); Potency, µM, for the others: at the top dose activity change, negative = inhibition, actives largely listed as inhibitors; 150,000 compounds, 4.3% hits; purified HPGD, NADH fluorescence kinetic, PGE2 substrate; AID 894; note: potency is the fitted concentration of half-maximal effect
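20 nM HPGD preincubated 15 min at room temperature with compound in 50 mM Tris-HCl pH 8, 0.01% Tween 20. Started with 1 mM NAD+ and 30 uM prostaglandin E2; NADH fluorescence (360/450 nm) read 5 times over 30-s intervals, last minus first.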
PNC assembly inh = blocks assembly of the perinucleolar compartment | PC3M PTB-GFP, PNC prevalence imaging, 16 h; stronger effect = lower value | activity change (PNC), negative = inhibition, % at 10 µM | 140,000 compounds, 3.1% hits | AID 2417;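 active = readout at or below -70, meaning at least 70% loss of cells showing the perinucleolar compartment, a nuclear body marking cancer cells; inconclusive = readout between -30 and a set limit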;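 note: plate controls were DMSO wells for no effect and camptothecin positive control wells for full effect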
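Compounds are pinned in duplicate onto adhered PC3M cells stably expressing GFP-tagged PTB and incubated 16 h at 37 C. Cells are then fixed, nuclei stained with Hoechst, and PNC-positive cells counted.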
IMPase inh = membrane-permeable compound that blocks inositol monophosphatase | AID 901 | CHO-M1 cells, IP1 accumulation, HTRF TR-FRET ratio | inhibition (IP1 accumulation), % at 46.1 µM | 120,000 tested, under 10 active; active = well fitted curve in the direction sought with a large enough effect in the signal ratio, not every such curve was filed as active; inconclusive = small, poorly fitted or top-dose-only effect, or a change in a side signal; inactive = no such curve, though single readings can be large or run the other way; the % refers to the signal ratio;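 note: cells stimulated with carbachol in lithium chloride buffer; plate controls were DMSO basal wells for no effect and reference inhibitor wells for full effect; higher means more IMPase inhibition seen as more IP1 and lower FRET ratio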
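CHO-M1, 2000 cells/well, cultured 16–30 h; cpd up to 46 uM; carbachol (50 uM solution, stimulation buffer w/ 50 mM LiCl, pH 7.4), 30 min 37C; IP-One TR-FRET, 10 min RT; Ex 320/Em 665, 620; Hill-fit AC50.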
Numbers without * were called inactive; [ ] = dose if it differs, or a comment. Unless noted, calls come from the whole dose curve; as a rule, active = well fitted inhibition curve with a large enough effect (not every such curve was filed as active); inconclusive = small, poorly fitted or top-dose-only effect, or another doubt; inactive = no such curve, though single readings can be large or run the other way. Unless noted, % is set by controls: 0 for no effect and ±100 for the full control effect.

For COc1ccccc1CNc1cc(-c2ccccc2C(F)(F)F)ncn1 the results were IMPase Li inh 9.2% and ALDH1A1 block 1.6%.
For COc1cccc(C(=O)Nc2ccc(C(=O)O)cc2)c1 the results were 12-hLO inh 1.3%, ALDH1A1 block -13.2%, PNC assembly inh 18.6 and IMPase inh 1.5.
For C/C(=N\Nc1ccccc1)c1c(O)cc(C)oc1=O the results were IMPase Li inh 2.4% and ALDH1A1 block 14.1µM*.
For Nc1ccc2oc(C3CCCCC3)nc2c1 the results were IMPase Li inh 7.7% and ALDH1A1 block inconclusive.
Screening Cn1c(-c2ccccc2)c(C(=O)CCl)c2ccccc21 returned IMPase Li inh 13.5% and ALDH1A1 block 3.98µM*.
Screening COc1ccc(C(=O)Nc2nc3nccc(-c4ccccc4)n3n2)cc1 returned 12-hLO inh -1.4%, IMPase Li inh -8.3%, ALDH1A1 block 1.0%, HPGD inh -11.9% and PNC assembly inh inconclusive.
Screening O=C(C1CC(c2ccc(F)cc2)=NO1)N1CCc2ccccc2C1 (stereo unspecified) returned 12-hLO inh -7.3%, IMPase Li inh -11.3%[38.3 µM], ALDH1A1 block -9.7%, HPGD inh 20µM*, PNC assembly inh 27.6 and IMPase inh 0.8.
Screening Cc1ccc(NC2(c3ccccc3)C(=O)c3ccccc3C2=O)cc1F returned IMPase inh 5.5.
COc1ccccc1NC(=S)N(Cc1ccc(C(=O)O)cc1)Cc1ccc(OC)c(OC)c1 was read as IMPase Li inh -2.0% and ALDH1A1 block -4.8%.
For O=C(NCc1ccco1)c1ccc(COc2cccc3ccccc23)cc1 the results were 12-hLO inh 2.3%, IMPase Li inh 4.0%, ALDH1A1 block 4.5%, HPGD inh inconclusive, PNC assembly inh -0.2 and IMPase inh 5.6.
Cc1noc(C)c1-c1cc(NCc2cccs2)ncn1 was read as IMPase Li inh -2.2% and ALDH1A1 block -4.7%.
Screening Cc1cc(C=O)c(C)n1-c1ccc(N2CCOCC2)c([N+](=O)[O-])c1 returned IMPase Li inh -2.4% and ALDH1A1 block 2.51µM*.
For COc1ccc2c(c1OC)C(=O)OC2CC(=O)c1ccc(O)c(O)c1 (stereo unspecified) the results were 12-hLO inh inconclusive, IMPase Li inh -8.9%[38.3 µM], ALDH1A1 block 11.6%, HPGD inh inconclusive, PNC assembly inh 3.6 and IMPase inh 7.1.
Cc1ccccc1-c1cc(C(=O)Nc2nc3c(s2)CCCC3)c2ccccc2n1 was read as 12-hLO inh -27.0%, IMPase Li inh 20.1%[38.3 µM], ALDH1A1 block inconclusive, HPGD inh inconclusive, PNC assembly inh -100.0* and IMPase inh -0.4.
`O=C(c1ccc(COc2c(F)c(F)c(F)c(F)c2F)o1)N1CCOCC1` gave 12-hLO inh -3.7%, IMPase Li inh 7.8%[38.3 µM], ALDH1A1 block -8.4%, HPGD inh -5.6%, PNC assembly inh inconclusive and IMPase inh -4.6.
O=C1C2C3C=CC([C@@H]2C(=O)N1C1CCCCC1)[C@H]1C(=O)N(C2CCCCC2)C(=O)C31 (stereo partly specified) was read as 12-hLO inh 1.7%, IMPase Li inh 0.5%[38.3 µM], ALDH1A1 block 1.41µM*, HPGD inh -4.0%, PNC assembly inh -18.9 and IMPase inh 12.0.
`O=c1[nH]n(-c2ccc(Cl)cc2)c2ncccc12` gave 12-hLO inh -2.6%, IMPase Li inh -2.9%[38.3 µM], ALDH1A1 block 2.1%, HPGD inh 11.2µM*, PNC assembly inh 2.7 and IMPase inh 1.8.
Screening CCCCC(c1nnnn1CC1CCCO1)N1CCN(Cc2ccccc2)CC1 (stereo unspecified) returned 12-hLO inh 2.1%, IMPase Li inh 9.2%, ALDH1A1 block inconclusive, HPGD inh -11.1%, PNC assembly inh -100.0* and IMPase inh 1.6.
Screening Cc1[nH]n(-c2ccccc2)c(=O)c1C=Nc1ccc(S(=O)(=O)Nc2nccs2)cc1 returned IMPase Li inh 0.6% and ALDH1A1 block 12.6µM*.
`COc1ccc(NC(=S)NCc2ccc(S(N)(=O)=O)cc2)c(OC)c1` gave 12-hLO inh -5.7%, IMPase Li inh 4.7%, ALDH1A1 block inconclusive, HPGD inh 14.1µM*, PNC assembly inh -4.3 and IMPase inh 3.1.
`Cc1ccccc1OCC(=O)Nc1ccc(Cc2ccncc2)cc1` gave 12-hLO inh 0.8%, IMPase Li inh 14.4%, ALDH1A1 block inconclusive, HPGD inh 17.8µM* and PNC assembly inh inconclusive.
CCSc1nnc2c(n1)OC(c1ccc(OC)c(OC)c1)N(C(C)=O)c1ccccc1-2 (stereo unspecified) was read as IMPase inh -1.5.
Screening O=C(Nc1ccccc1C(=O)O)c1cncc(Br)c1 returned 12-hLO inh -8.3%, IMPase Li inh 18.7%[38.3 µM], ALDH1A1 block 14.1µM*, HPGD inh -26.3%, PNC assembly inh 16.9 and IMPase inh -1.8.
Screening COc1ccc(/C(=C\C(=O)O)c2nccc3cc(OC)c(OC)cc23)cc1OC returned IMPase Li inh 3.0%, ALDH1A1 block -3.1% and HPGD inh 2.1%.
For COC(=O)C/C=C\[C@@H](C)[C@@H](/C=N\OC[C@@H](O)COCc1ccco1)NS(=O)(=O)c1ccc(C)cc1 the results were ALDH1A1 block -5.9%[13.5 µM].
For CCC(=O)NC(=S)Nc1ccc(NC(=S)NC(=O)c2ccc(C)cc2)cc1 the results were IMPase Li inh -7.4% and ALDH1A1 block -9.6%.
`C#CCOC(=O)NC(/C=C/CCCC)c1ccccc1` (stereo unspecified) gave 12-hLO inh 0.8%, IMPase Li inh 13.0%, ALDH1A1 block 8.5% and HPGD inh -8.6%.
Screening CCCCNc1ccc(S(N)(=O)=O)cc1[N+](=O)[O-] returned 12-hLO inh -2.7%, IMPase Li inh 0.0%, ALDH1A1 block 13.9%, HPGD inh -3.9% and PNC assembly inh -112.8*.
Screening O=S(=O)(CCc1ccccc1)/N=C/c1cccs1 returned 12-hLO inh -0.2%, IMPase Li inh -11.4%[38.3 µM], ALDH1A1 block inconclusive, HPGD inh -17.3%, PNC assembly inh -103.0* and IMPase inh -10.9.
CCOC(=O)CCN1C(=O)[C@H]2[C@H]3[C@H](O)[C@H](O)C/C(=N/OCC(C)C)[C@@H]3CC[C@@H]2C1=O was read as ALDH1A1 block 12.3%[13.5 µM].
`CCOC(=O)CSc1nc2ccccc2c(=O)n1CC1COc2ccccc2O1` (stereo unspecified) gave 12-hLO inh 2.7%, IMPase Li inh 8.4%[38.3 µM], ALDH1A1 block inconclusive, HPGD inh -14.8%, PNC assembly inh -1.2 and IMPase inh 8.4.
